Test results: article PMC7862700, “An all-to-all approach to the identification of sequence-specific readers for epigenetic DNA modifications on cytosine”

Legend:
Experiment in all cases: DAPPL (digital affinity profiling via proximity ligation, sequencing); 10 mM Tris-HCl pH 7.5, 50 mM NaCl, 1 mM DTT, 4% glycerol, room temperature, 30 min; GST-TFs on glutathione beads, 16-mer random dsDNA library, 0.1% formaldehyde crosslink after washing; high values mean tight binding
Conditions in all cases: protein: recombinant; tags: N-terminal GST; dsDNA, one strand shown
[1] = target: T1, FLI1 (Homo sapiens, UniProt Q01543 1-452)
T1 sequence: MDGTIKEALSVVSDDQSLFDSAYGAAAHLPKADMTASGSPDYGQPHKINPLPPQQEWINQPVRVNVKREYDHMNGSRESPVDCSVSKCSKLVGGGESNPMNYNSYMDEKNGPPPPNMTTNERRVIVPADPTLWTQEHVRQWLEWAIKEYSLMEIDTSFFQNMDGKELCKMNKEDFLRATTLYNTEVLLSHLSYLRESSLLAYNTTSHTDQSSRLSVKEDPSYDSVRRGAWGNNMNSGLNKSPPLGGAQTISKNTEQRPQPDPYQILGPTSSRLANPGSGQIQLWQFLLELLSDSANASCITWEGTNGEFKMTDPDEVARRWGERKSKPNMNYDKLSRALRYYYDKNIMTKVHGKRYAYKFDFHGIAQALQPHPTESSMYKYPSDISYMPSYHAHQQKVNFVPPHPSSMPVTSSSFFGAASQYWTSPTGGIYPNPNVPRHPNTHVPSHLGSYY
Procedure, shortened: (§1)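 In yeast, human transcription factors were expressed with a GST fusion, then pulled down on glutathione beads and given DNA barcodes. Pooled with a tag-only sample, they were exposed to 200 nmole of a 16-mer random double-stranded DNA library (Tris/NaCl/DTT/glycerol buffer, room temperature, 30 min), washed, crosslinked with 0.1% formaldehyde, proximity-ligated using BsaI/T4 ligase for 1 h at 37 °C, PCR-amplified and read on an Illumina NextSeq500. Each hexamer's frequency of reads for a factor, divided by the matching frequency for the tag-only sample, gives the binding signal.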

[2] = target: ELF1 (Homo sapiens, UniProt P32519 1-619)
Chain of ELF1 (P32519 whole entry): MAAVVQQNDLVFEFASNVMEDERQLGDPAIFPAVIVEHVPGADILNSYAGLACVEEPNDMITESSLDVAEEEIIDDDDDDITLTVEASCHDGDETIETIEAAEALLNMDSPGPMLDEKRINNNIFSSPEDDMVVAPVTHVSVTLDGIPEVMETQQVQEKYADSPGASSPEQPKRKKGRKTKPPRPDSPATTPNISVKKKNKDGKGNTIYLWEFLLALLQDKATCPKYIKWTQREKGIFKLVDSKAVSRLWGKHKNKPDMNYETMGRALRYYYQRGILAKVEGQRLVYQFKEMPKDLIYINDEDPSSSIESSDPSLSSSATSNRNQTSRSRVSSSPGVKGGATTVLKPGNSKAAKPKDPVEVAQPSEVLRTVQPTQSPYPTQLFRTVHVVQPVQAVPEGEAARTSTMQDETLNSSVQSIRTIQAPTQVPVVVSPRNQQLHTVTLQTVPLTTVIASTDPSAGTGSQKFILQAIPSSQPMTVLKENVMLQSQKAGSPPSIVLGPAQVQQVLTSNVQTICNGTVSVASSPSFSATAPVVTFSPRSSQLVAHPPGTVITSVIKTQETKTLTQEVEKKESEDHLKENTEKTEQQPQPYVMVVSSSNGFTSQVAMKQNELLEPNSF
Procedure, shortened: as §1

[3] = target: T2, EHF (Homo sapiens, UniProt Q9NZC4 1-300)
T2 sequence: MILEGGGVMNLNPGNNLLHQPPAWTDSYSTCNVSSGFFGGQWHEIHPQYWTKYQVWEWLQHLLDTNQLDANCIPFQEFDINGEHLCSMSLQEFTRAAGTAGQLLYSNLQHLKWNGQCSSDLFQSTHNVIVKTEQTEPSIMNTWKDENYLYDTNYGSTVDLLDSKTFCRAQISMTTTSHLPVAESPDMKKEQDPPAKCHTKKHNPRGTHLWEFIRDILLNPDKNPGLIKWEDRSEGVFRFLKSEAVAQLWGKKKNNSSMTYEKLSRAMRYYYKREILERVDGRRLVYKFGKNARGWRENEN
Procedure, shortened: as §1

[4] = target: T3, ELK3 (Homo sapiens, UniProt P41970 1-407)
T3 sequence: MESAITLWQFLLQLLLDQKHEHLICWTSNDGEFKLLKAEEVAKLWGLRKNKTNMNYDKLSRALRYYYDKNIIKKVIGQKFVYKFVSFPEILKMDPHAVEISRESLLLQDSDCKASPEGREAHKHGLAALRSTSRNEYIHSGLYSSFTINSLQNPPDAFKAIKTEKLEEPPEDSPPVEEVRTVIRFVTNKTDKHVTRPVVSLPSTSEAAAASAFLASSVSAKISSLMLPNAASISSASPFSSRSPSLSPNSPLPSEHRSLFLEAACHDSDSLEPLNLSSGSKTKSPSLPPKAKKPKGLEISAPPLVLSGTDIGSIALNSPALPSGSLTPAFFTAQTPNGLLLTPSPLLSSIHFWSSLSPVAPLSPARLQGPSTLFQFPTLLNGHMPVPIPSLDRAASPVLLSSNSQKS
Procedure, shortened: as §1

[5] = target: T4, SPIC (Homo sapiens, UniProt Q8N5J4 1-248)
T4 sequence: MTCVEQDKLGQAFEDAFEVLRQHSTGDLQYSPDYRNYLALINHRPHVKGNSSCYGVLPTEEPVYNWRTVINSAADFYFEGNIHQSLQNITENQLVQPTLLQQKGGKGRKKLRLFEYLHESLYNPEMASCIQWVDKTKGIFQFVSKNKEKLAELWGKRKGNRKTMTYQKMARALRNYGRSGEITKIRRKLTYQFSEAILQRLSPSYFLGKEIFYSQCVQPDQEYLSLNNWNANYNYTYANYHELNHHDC
Procedure, shortened: as §1

[6] = target: ELF4 (Homo sapiens, UniProt Q99607 1-663)
Chain of ELF4 (Q99607 whole entry): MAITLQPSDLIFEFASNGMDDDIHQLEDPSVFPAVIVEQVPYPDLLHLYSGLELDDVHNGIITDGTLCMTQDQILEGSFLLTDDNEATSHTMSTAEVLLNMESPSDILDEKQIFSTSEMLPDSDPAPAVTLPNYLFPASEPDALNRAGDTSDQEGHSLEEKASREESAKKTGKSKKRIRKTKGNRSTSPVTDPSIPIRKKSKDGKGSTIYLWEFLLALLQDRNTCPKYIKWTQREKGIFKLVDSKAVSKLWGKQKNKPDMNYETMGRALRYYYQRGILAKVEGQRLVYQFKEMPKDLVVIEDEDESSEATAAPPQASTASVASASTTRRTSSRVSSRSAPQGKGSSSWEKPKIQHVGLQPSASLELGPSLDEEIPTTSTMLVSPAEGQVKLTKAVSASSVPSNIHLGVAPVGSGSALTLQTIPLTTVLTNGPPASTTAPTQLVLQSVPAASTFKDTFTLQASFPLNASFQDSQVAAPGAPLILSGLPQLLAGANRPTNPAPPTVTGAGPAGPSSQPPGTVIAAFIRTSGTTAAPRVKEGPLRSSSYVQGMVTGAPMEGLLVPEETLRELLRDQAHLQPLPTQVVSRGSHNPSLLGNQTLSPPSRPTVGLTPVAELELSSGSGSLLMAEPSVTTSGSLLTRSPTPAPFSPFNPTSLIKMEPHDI
Procedure, shortened: as §1

[7] = target: T5, ETV2 (Homo sapiens, UniProt O00321 1-342)
T5 sequence: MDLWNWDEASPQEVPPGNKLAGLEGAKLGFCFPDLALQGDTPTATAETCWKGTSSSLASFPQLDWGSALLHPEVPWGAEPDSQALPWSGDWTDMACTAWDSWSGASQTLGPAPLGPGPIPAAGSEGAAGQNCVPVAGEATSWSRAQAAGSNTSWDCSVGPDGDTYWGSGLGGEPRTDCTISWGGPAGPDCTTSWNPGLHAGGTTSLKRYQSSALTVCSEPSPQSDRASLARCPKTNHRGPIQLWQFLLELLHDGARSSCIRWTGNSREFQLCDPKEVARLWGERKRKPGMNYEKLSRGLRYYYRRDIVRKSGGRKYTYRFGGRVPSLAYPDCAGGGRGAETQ
Procedure, shortened: as §1

[8] = target: T6, ELF3 (Homo sapiens, UniProt P78545 1-371)
T6 sequence: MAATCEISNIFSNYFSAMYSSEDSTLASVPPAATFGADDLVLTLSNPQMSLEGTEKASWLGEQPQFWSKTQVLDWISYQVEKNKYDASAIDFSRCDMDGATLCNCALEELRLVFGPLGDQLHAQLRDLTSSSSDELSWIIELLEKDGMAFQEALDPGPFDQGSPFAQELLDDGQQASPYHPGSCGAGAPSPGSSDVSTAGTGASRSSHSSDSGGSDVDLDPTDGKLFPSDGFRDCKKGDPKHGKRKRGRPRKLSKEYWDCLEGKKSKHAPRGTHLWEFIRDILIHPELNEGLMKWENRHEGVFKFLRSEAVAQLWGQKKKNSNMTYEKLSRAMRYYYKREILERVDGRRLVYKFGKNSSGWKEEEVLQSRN
Procedure, shortened: as §1

[9] = target: ETV1 (Homo sapiens, UniProt P50549 1-477)
Chain of ETV1 (P50549 whole entry): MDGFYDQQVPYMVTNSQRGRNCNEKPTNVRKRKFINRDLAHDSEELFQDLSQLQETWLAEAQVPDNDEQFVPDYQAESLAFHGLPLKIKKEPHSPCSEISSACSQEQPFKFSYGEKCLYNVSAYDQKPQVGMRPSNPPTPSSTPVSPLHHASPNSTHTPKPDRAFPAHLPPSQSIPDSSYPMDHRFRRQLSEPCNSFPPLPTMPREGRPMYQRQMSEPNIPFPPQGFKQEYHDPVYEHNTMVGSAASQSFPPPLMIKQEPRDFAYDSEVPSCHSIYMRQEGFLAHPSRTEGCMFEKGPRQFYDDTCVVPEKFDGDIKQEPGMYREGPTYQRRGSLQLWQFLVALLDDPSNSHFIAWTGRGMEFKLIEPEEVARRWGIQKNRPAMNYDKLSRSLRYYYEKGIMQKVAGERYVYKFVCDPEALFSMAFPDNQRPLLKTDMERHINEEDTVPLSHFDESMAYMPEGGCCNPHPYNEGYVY
Procedure, shortened: as §1

[10] = target: T7, ERF (Homo sapiens, UniProt P50548 1-548)
T7 sequence: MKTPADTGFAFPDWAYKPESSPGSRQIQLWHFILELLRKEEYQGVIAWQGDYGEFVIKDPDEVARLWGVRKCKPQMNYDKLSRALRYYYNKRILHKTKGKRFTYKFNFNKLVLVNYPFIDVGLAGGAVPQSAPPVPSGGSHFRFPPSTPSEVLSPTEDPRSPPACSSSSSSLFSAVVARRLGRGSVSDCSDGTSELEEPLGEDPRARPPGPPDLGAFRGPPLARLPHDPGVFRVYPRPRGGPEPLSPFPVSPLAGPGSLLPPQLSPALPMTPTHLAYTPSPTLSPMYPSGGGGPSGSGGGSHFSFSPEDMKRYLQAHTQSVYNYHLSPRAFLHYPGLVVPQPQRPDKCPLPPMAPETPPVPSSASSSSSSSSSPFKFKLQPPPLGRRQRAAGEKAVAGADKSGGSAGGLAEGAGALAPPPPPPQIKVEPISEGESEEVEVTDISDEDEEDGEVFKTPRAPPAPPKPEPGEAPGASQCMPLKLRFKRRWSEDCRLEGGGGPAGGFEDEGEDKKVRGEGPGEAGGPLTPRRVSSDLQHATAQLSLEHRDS
Procedure, shortened: as §1

[11] = target: T8, ETV7 (Homo sapiens, UniProt Q9Y603 1-341)
T8 sequence: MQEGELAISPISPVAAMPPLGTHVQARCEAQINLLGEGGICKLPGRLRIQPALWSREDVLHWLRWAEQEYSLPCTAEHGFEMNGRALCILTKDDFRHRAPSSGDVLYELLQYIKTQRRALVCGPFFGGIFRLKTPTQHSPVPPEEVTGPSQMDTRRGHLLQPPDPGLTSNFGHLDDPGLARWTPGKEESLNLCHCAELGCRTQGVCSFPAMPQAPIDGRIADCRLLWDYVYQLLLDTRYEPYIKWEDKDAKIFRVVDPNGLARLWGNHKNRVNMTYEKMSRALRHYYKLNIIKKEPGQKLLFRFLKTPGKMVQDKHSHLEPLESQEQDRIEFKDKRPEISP
Procedure, shortened: as §1

[12] = target: T9, ETV3 (Homo sapiens, UniProt P41162-2 1-143)
T9 sequence: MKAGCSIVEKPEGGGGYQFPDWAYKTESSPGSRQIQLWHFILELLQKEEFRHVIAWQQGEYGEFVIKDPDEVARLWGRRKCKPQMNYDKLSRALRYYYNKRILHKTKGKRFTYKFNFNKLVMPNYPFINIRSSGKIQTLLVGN
Procedure, shortened: as §1

## ACTCGG
[1]
  binding signal: 1.07 fold enrichment (6-mer frequency, TF over GST control)
[2]
  binding signal: 1.07 fold enrichment (6-mer frequency, TF over GST control)
[3]
  binding signal: 1.04 fold enrichment (6-mer frequency, TF over GST control)
[4]
  binding signal: 1.06 fold enrichment (6-mer frequency, TF over GST control)
[5]
  binding signal: 1.08 fold enrichment (6-mer frequency, TF over GST control)
[6]
  binding signal: 1.02 fold enrichment (6-mer frequency, TF over GST control)
[7]
  binding signal: 1.03 fold enrichment (6-mer frequency, TF over GST control)
[8]
  binding signal: 1.03 fold enrichment (6-mer frequency, TF over GST control)
[9]
  binding signal: 1.03 fold enrichment (6-mer frequency, TF over GST control)
[10]
  binding signal: 1.04 fold enrichment (6-mer frequency, TF over GST control)
[11]
  binding signal: 1.06 fold enrichment (6-mer frequency, TF over GST control)
[12]
  binding signal: 1.04 fold enrichment (6-mer frequency, TF over GST control)
